In ChEMBL document CHEMBL4513216, “Probing the Open Global Health Chemical Diversity Library for Multistage-Active Starting Points for Next-Generation Antimalarials” (ACS Infect Dis, 2020):
The campaign covered roughly 69,000 compounds. About 8,600 (12%) showed an effect of 50% or more. What follows is part of a selection rich in strong results, with near analogues and random picks from the rest.

Each compound was assayed on Plasmodium berghei (assay: Screen against P. berghei liver stage (PbLuc), transformed with Luciferase, at 10uM). Details: tested at 10 uM.
Format: functional, HepG2

| Structure (SMILES) | INHIBITION [%] |
| --- | --- |
| COc1cccc(CN2CCCCC2c2n[nH]cc2-c2cc(C)no2)c1 (stereo unspecified) | 25.8 |
| O=C(NC1CCCCC1)NC1CCCc2c1cnn2CCO (stereo unspecified) | -9.93 |
| Cn1ccc(C2CCCCN2C(=O)c2cccc(-n3cccn3)c2)n1 (stereo unspecified) | 56.1 |
| COCC1c2c(cnn2C)CCN1C(=O)c1cc(C)on1 (stereo unspecified) | 38.5 |
| CC1CCN(CCNC(=O)C2CCN(C(=O)C3CC3)CC2)CC1 | -8.23 |
| COc1ccnc(N2CCN(C(=O)Cc3ccsc3)CC2)n1 | -47.6 |
| Cc1cnn(CC2CCCN2Cc2noc(C(C)C)n2)c1 (stereo unspecified) | 25.6 |
| CCN(Cc1noc(C)n1)C(=O)CCn1c(C)cc2ccccc21 | 58.5 |
| c1cnc(N2CCCC3(CCN(Cc4ccncc4)C3)C2)nc1 (stereo unspecified) | 42.6 |
| Cc1cnn(CC(C)NCc2ccc(OCc3ccncc3)cc2)c1 (stereo unspecified) | 54.6 |
| CCOCc1cnc2n1CCN(C(=O)c1cccc3c1OCCO3)C2C (stereo unspecified) | 52.1 |
| CCn1ccnc1CN(C)c1cc(OC)ncn1 | 58.2 |
| COc1ccc(C(O)CNC(=O)NCc2c(C)cc(C)[nH]c2=O)cc1 (stereo unspecified) | 16.9 |
| CC(C)Cn1ncc(C(=O)NS(=O)(=O)C2CCCC2)c1C1CC1 | 58.8 |
| CN(C)Cc1cn(-c2ccccc2C(=O)NCC2CCCCN2C)cn1 (stereo unspecified) | 29.95 |
| Cc1cccc2cc(CO)c(N3Cc4cnc(C(C)(C)C)nc4C3)nc12 | 91.2 |
| CCNC(c1ccc(Cl)cc1)c1cccnc1 (stereo unspecified) | 3.15 |
| Cc1ncc(CNCC(=O)NCC(F)(F)F)n1-c1ccccc1 | 41.5 |
| O=C(O)c1cn(-c2ccccn2)c(=O)c2ccccc12 | -44.2 |
| COc1ccc(-c2noc(CNC(C)Cn3cccn3)n2)c(OC)c1 (stereo unspecified) | 53.8 |
| CCC1=N[C@@]2(CC[C@@H]3CN(C(=O)NCC4CCCCC4)C[C@@H]32)C(=O)N1 | 47.4 |
| CCN(C(=O)Cn1cc(NC(=O)C(C)(C)C)cn1)c1ccccc1 | 7.65 |

| Structure (SMILES) | INHIBITION [%] |
| --- | --- |
| Cc1cc(C(=O)NC2CCC3(CCC(=O)N3)CC2)no1 (stereo unspecified) | -20.8 |
| CS(=O)(=O)c1ccc(NC(=O)NCCC2=CCCCC2)cc1 | -165 |
| CC(C)Nc1nc2c(c(N(C)C)n1)CCN(Cc1nccn1C)CC2 | 21.7 |
| CC(C)Nc1nc2c(cc1C(=O)O)CCN(Cc1ccsc1)CC2 | 21.4 |
| O=C(O)c1cc(C=Cc2ccccc2)ncn1 | -20.2 |
| O=c1occ(CN2CCSCC2)c(O)c1CN1CCCC1 | 4.93 |
| O=C(NCCC(=O)N1CCCc2ccccc21)c1ccc(F)cc1F | 11.6 |
| Cc1ccc(NC(=O)NCC(c2cnn(C)c2)N(C)C)c(C)c1 (stereo unspecified) | 57.7 |
| O=C1COC2(CCN(Cc3ccco3)CC2)CN1 | 27.6 |
| O=C(c1[nH]nc(C2CC2)c1Cl)N1CCCC1 | -46.7 |
| Nc1nc2c(c3c1C(=O)NC3=O)CCCC2 | 70.7 |
| CCN(CCn1cccn1)Cc1nc(-c2ccoc2)oc1C | -31.9 |
| Cn1cnc2c1CCN(CC(O)c1ccc(S(C)(=O)=O)cc1)C2 (stereo unspecified) | 57.6 |
| CC(C)Cc1cc(C(=O)NC(C)(C)CN2CCCCCC2)on1 | 58.7 |
| Cn1c2c(c(=O)c3ccccc31)CCC(C)(C)O2 | -27.3 |
| CN(Cc1nnc(C2CC2)n1C)S(=O)(=O)c1ccc(F)c(C#N)c1 | -6.46 |
| CS(=O)(=O)NC[C@@H]1OC[C@H]2CN(C(=O)c3ccccn3)CC[C@H]21 | -2.17 |
| CCN1CCN(C(=O)c2cc(-c3cccs3)cs2)CC1 | -15.5 |
| CCS(=O)(=O)N1CCN(Cc2ccncc2)c2nc(C)ccc2C1 | 48.6 |
| Cc1cccc(CN2CCc3onc(Cn4cccc4)c3C2)n1 | 31.5 |
| O=S(=O)(NCCCn1cncn1)c1ccc2c(c1)CCC2 | -58.1 |
| COCCN1CC[C@]2(CN(Cc3ccccn3)C[C@H]2C)C1=O | -2.03 |

| Structure (SMILES) | INHIBITION [%] |
| --- | --- |
| COc1cc(C2(C(=O)N3CCCC(n4cncn4)C3)CC2)ccc1C (stereo unspecified) | -7.81 |
| Clc1ccc2cccnc2c1CN1CCCC(Cn2cncn2)C1 (stereo unspecified) | 22.9 |
| CC(=O)N1CC(c2ccnc(Nc3ccc(C)cn3)n2)C1 | -9.32 |
| Cc1ccc(CC(=O)N2Cc3nccn3CC(CN(C)C)C2)cc1 (stereo unspecified) | 10.1 |
| CNC(=O)CN1CCOCC2(C1)CN(C(=O)C(C)C)CCO2 (stereo unspecified) | -15.7 |
| O=C(c1cscn1)N1CCC2(CCN(Cc3nccs3)CC2)C1 | 14.8 |
| CC1=CCN(C(=O)Nc2ccccc2N2CCOC2=O)CC1 | 32.5 |
| Cc1ccc(CN2CC[C@H]3C[C@H](C(=O)N(C)C)O[C@H]3C2)cc1 | 25.5 |
| CC(=O)N1CCN(C(=O)NC(C)C)CC2(CC(=O)N(C)C2)C1 (stereo unspecified) | -3.52 |
| CC(CN1CCC(c2ccccc2)CC1)n1cnc2ccccc21 (stereo unspecified) | 56.2 |
| COc1ccc(CN(C)[C@@H]2CN(S(=O)(=O)C(C)C)C[C@H]2O)cc1 | 2.15 |
| CN(C)CCCNC(=O)c1ccc(N(C)S(C)(=O)=O)cc1Cl | 64.1 |
| CCc1nc(CN(C)C2CCN(Cc3ccc(Cl)s3)C2)no1 (stereo unspecified) | 36.4 |
| Cc1ccc(-c2nc(CN3C[C@@H](C)NC[C@@H]3C)c(C)o2)s1 | 50.4 |
| CN1CCc2nc3cc(C(=O)NCc4cccs4)ccc3c(=O)n2CC1 | 21.1 |
| Cc1ccc(-c2cn[nH]c2C2CCCN(c3cnccn3)C2)cc1 (stereo unspecified) | 53.7 |
| COc1cc(N2CCC3(CC2)CNC(=O)CO3)ncn1 | 16.6 |
| COC(=O)CC(c1cccnc1)c1oc(C)cc(=O)c1O (stereo unspecified) | -14.8 |
| COC[C@]1(O)CCN(C2CCN(c3ccc(Cl)cc3)CC2)CC1(C)C | 29.4 |
| c1cc(-c2cnccn2)cc(-c2ccn(CCN3CCCC3)n2)c1 | 55.1 |
| CC(CCc1ccccc1)NC(=O)CNCCCN(C)C (stereo unspecified) | 52.5 |
| CN(Cc1ccncc1)C(CO)c1cccc(F)c1 (stereo unspecified) | 68.5 |

| Structure (SMILES) | INHIBITION [%] |
| --- | --- |
| c1cnc(-c2cnc(N3CCCCC3)nc2C2CCCO2)cn1 (stereo unspecified) | -14.1 |
| COc1ccc(OC)c(CNCc2c(C(C)C)nn(C)c2N(C)C)c1 | 30.08 |
| CNS(=O)(=O)CCn1cc(-c2cc3c(cc2OC)CCC3)nn1 | 37.3 |
| O=C(c1cc[nH]n1)N1CCCC1c1cncc(CN2CCOCC2)n1 (stereo unspecified) | 11.8 |
| c1ccc(Cc2noc(CN3CCOC(Cn4cncn4)C3)n2)cc1 (stereo unspecified) | 13.3 |
| Cc1nc(CN(C)C2CCN(Cc3cccc(F)c3)C2)no1 (stereo unspecified) | 17.5 |
| COCCCC(=O)NC1(c2cccc(Br)c2)CC1 | 32.5 |
| OCCN1CCN(Cc2coc(-c3cccc(F)c3)n2)CC1 | 48.4 |
| Cc1cc(CN2C[C@@H]3CN(C(=O)c4ccco4)CCO[C@@H]3C2)no1 | 12 |
| CC(C)N1CCO[C@@H]2CN(S(=O)(=O)c3cccs3)CC[C@@H]2C1 | 42.4 |
| CC(C)NC(=O)Nc1ccc(CNCc2cccc(C#N)c2)cc1 | 43.7 |
| O=C1N(Cc2cccnc2)CCC12CCCN(c1ncc(F)cn1)C2 (stereo unspecified) | -42 |
| Fc1ccc(N2CCC3(CC2)CC(OCc2cccnc2)CO3)cc1 (stereo unspecified) | 33.4 |
| Cc1noc(C)c1CN1C[C@@H]2C[C@H](C(=O)NCC3CC3)N(C)[C@@H]2C1 | 26 |
| COC[C@@H]1CCC[C@@]12CN(C(=O)N1CCCC1)CCO2 | 52.1 |
| O=C(c1cnco1)N1CCCC(Cc2cccc3ncccc23)C1 (stereo unspecified) | 51.2 |
| CN1C(Cn2cccn2)C[C@@H]2CN(Cc3nccs3)CC[C@@H]21 (stereo partly specified) | 20.4 |
| CCN(Cc1cccc2c1OCO2)C(=O)NCCOC | 31.3 |
| Cn1cc(-c2cnc(-c3ccnn3C)nc2)cc1C(=O)NC1CC1 | 24.6 |
| COCC1c2c(cnn2C)CCN1Cc1ccc(C)cc1 (stereo unspecified) | 31.7 |
| CNc1nc(CNC(=O)Nc2cccc(C)c2Cl)cs1 | -25.15 |
| c1ccc(CN2CCC(CNc3ncnc4c3CCNCC4)CC2)cc1 | 28.7 |

| Structure (SMILES) | INHIBITION [%] |
| --- | --- |
| Cc1ccsc1CN(C)C(=O)c1cc2c([nH]c1=O)CCCC2=O | -1.95 |
| CCCN1CCN(C(=O)c2scnc2C)CC1 | 11.1 |
| Cc1ccc(N2CCCC(NCC(=O)NC(C3CC3)C3CC3)C2)nn1 (stereo unspecified) | -6.44 |
| CC(=O)c1ccc(N2CCN(C(=O)NCc3cc[nH]n3)CC2)cc1 | 48.4 |
| CC(C)c1nccc(CN2CCCC(O)(CN(C)C)C2)n1 (stereo unspecified) | 7.92 |
| CN(C)c1ccc(CN2CCC(C(O)Cc3ccccc3)CC2)cn1 (stereo unspecified) | -42.8 |
| Cc1cc(C)nc(N2CC=C[C@@H]2C(=O)NCc2ccc3c(c2)OCO3)n1 | 4.41 |
| O=C(c1cnccn1)N1C[C@H]2CC[C@@H](C1)N(C(=O)Cc1ccsc1)C2 | 28.5 |
| Cn1ncc2c1CN(Cc1ccccc1F)CC2COCC1CC1 (stereo unspecified) | 49.3 |
| CCc1nc(C)sc1CN1CC[C@@](O)(CCOC)[C@H](C)C1 | 21.8 |
| CN(C)c1cc(CNC(=O)Nc2ccc(F)cc2)ccn1 | 17.8 |
| CCOc1ccnc(N2CCN(C(=O)c3ccoc3C)CC2)n1 | -13.5 |
| Cn1ccnc1C(=O)N[C@@H]1CN(Cc2ccoc2)[C@@H]2CCCO[C@@H]21 | 29.4 |
| CCc1cc(C(=O)N2CCCC(Cc3ccc(NC)nn3)C2)on1 (stereo unspecified) | 60.4 |
| CCOCCCNC(=O)N(C)Cc1ccc(SC)c(OC)c1 | 12.6 |
| Cn1c(CN2CCCC2)nnc1C1CCCN(C(=O)C2CCOCC2)C1 (stereo unspecified) | 70.1 |
| COCC(=O)NC1CC2(CCN(CC3CC3)CC2)Oc2ccccc21 (stereo unspecified) | -2.35 |
| O=C(c1ccnnc1)N1CC[C@H]2C[C@H](c3ccncn3)O[C@@H]2C1 | 25.2 |
